Assay outcomes: PubChem, National Center for Advancing Translational Sciences (NCATS)
Compounds with a hit are over-represented: about 8% of the library has one in this group of screens.
SW480 rereplic = induces DNA re-replication in SW480 colon adenocarcinoma cells | SW480 DNA re-replication, Hoechst DNA content imaging, 48 h | Potency, µM (series often up to 46.1 µM), for the others: at the highest dose re-replication activation, most hits filed as activators | 1.8% of 340,000 active; also: % of control where 0% means no effect; nearly all actives have a fitted effect of over 55% in size
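Image-based DNA-content assay: after two days of treatment, nuclei were labelled with the DNA dye Hoechst and imaged, and hits were compounds raising the count of nuclei showing high fluorescence intensity.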
KB-3-1 cytotox = KB-3-1 parental cell cytotoxicity; KB-3-1 viability, CellTiter-Glo ATP luminescence, 72 h; AID 1347075; 1.4% of 400,000 active; Potency, µM (series often up to 46.1 µM), hits mostly cytotoxic; also: % is scaled to controls: 0 for no effect and ±100 for the full control effect; nearly all actives have a fitted effect of over 60% in size
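Cells are dispensed, compounds pinned in, plates held at 37 °C for 72 h, then CellTiter-Glo is added and luminescence read after 10 minutes. Cell line: parental KB-3-1 in phenol-red-free DMEM, 10% FBS.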
HT1080 IDH1KD tx = kills HT-1080 cells with IDH1 knockdown; HT-1080 IDH1 knockdown viability, ATP luminescence, 48 h; Potency, µM (series often up to 46.1 µM), for the others: at the top dose activity, negative = toxicity, usual class: cytotoxic; 2% of 360,000 active; AID 686971;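 also: 0% = DMSO wells and -100% = cell-free medium wells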
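CellTiter-Glo luminescence after 48 h compound exposure at 37 degrees C of IDH1-knockdown HT-1080 cells in 5% FBS RPMI. %Activity scaled between DMSO wells and cell-free media wells, with curves fitted and assigned curve classes.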
HT1080NT lethal = kills 2HG-producing HT-1080-NT fibrosarcoma cells; HT-1080-NT fibrosarcoma viability, CellTiter-Glo ATP luminescence, 48 h; 1.6% of 360,000 active; Potency, µM (titrated, usually from 46.1 µM), inactives show at the top dose activity, negative = less viability, usual class: cytotoxic; AID 686970;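 also: NT is the 2HG producing partner of a matched IDH1 knockdown line; 0% = DMSO-treated cells and -100% = media-only wells without cells; nearly all actives have a fitted effect of over 55% in size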
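Fibrosarcoma NT cells, 750 per well in 5% FBS RPMI, were exposed to compound for 48 hours. Viability: CellTiter-Glo luminescence.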
MCF10A rereplic = induces DNA re-replication in MCF 10a normal breast cells; MCF 10A DNA re-replication, Hoechst nuclear intensity, 48 h; Potency, µM (doses to about 46.1 µM), inactives show at the top dose activity, positive = re-replication, usual class: activators; 2.9% of 350,000 active; also: % of control where 0% means no effect; nearly all actives have a fitted effect of over 50% in size
KB-V1 MDR tox = KB-V1 MDR subline cytotoxicity | KB-V1 MDR cells viability, CellTiter-Glo, 72 h | Potency, µM (series often up to 46.1 µM), actives largely listed as cytotoxic | 3.4% of 400,000 active | AID 1347076; also: % is scaled to controls: 0 for no effect and ±100 for the full control effect; nearly all actives have a fitted effect of over 60% in size
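Cytotoxicity toward P-gp-expressing KB-V1 cells was determined as loss of CellTiter-Glo luminescence after 72 h at 37 degrees C. Compounds were tested in quantitative HTS format across a concentration range, with curves fitted to normalized data.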
The depositor's hits bear a star; i = inactive; ? = inconclusive; . = not tested or not shown; ! = not active in a repeat; [ ] = remark or other dose. Calls follow the shape of the dose curve; as a rule, active = well fitted curve in the direction sought with a large enough effect; inconclusive = small, poorly fitted or top-dose-only effect, or another doubt; inactive = no such curve, though single readings can be large; an effect the other way counts as inactive or inconclusive. Potency is read from the fitted curve at half-maximal effect.

SMILES	SW480 rereplic	KB-3-1 cytotox	HT1080 IDH1KD tx	HT1080NT lethal	MCF10A rereplic	KB-V1 MDR tox
COc1ccc(-c2cc3ccccc3oc2=O)cc1NC(=O)c1ccc(Br)o1	26%	i	-29%	-13%	25%	i
CC(C)(C)CC(C)(C)NC(=S)NC1CCN(Cc2ccccc2)CC1	?	?	0%	-1%	?	5.2µM*
O=C1N=C(N2CCOCC2)S/C1=C/c1cccs1	-7%	i	1%	0%[9.24 µM]	-2%	i
Nc1nccc(-c2nn(-c3ccc(Cl)cc3)ccc2=O)n1	-3%	i	1%	6%	1%	i
Cc1cc(Br)ccc1OCC(=O)NC1CCCC1	10%	i	0%	?	1%	i
Cc1ccc(Sc2cc(C(=O)NCCCN(C)C)c3ccccc3n2)cc1	?	i	18µM*	?	?	i
Cc1noc(C)c1CCC(=O)Nc1cc(Cl)ccc1C(=O)O	.	i	-13%	-7%	.	i
Cc1nn(CC(=O)N2CCC(N3CCCCC3)CC2)c(=O)c2c1sc1ccccc12	24%	i	-4%	-7%	0%	i
CCCn1c(SCC(=O)N2CCc3ccccc3C2)nc2c1c(=O)n(C)c(=O)n2C	-2%	i	1%	4%	3%	3.7µM*
N#Cc1ccsc1NC(=O)CN1CCN(Cc2ccccc2)CC1	-2%	i	-1%	-1%	-6%	i
COc1cc(SC)ccc1C(=O)Nc1ccc(Cl)cn1	-114%	?	6%	4%	-35%	13µM*
CCOC(=O)c1sc(Nc2nc3ccc(OC)cc3s2)cc1C	?	i	?	?	18µM*	i
O=C(NC(=S)Nc1ccc(Cl)cn1)C(c1ccccc1)c1ccccc1	?	18µM*	6%	2%	15µM*	?
O=C(Nc1nc(-c2cccs2)cs1)c1ccco1	-5%	?	-2%	-1%	?	?
Cc1ccc2nc(SCC(=O)Nc3ccc(C(N)=O)cc3)[nH]c2c1	-2%	i	17%	25%	-4%	i
O=C(CCN1CCN(c2ccccc2)CC1)NNC(=O)c1cccc2ccccc12	-2%	i	10%	7%	1%	18µM*
Cc1ccc(NC(=O)Cn2c(=O)oc3cc(S(=O)(=O)N4CCC(C)CC4)ccc32)cc1C	?	?	?	?	21µM*	?
COc1ccccc1Cn1c(=O)c2ccccc2n2c(Sc3ncnc4sccc34)nnc12	21µM*	?	?	?	18µM*	?
Cc1cccn2c(=O)c(/C=N/O)c(Nc3ccccc3F)nc12	0%	i	10%	15%	0%	i
O=C(Nc1ccccc1)c1ccccc1NS(=O)(=O)c1ccc(Cl)s1	1%	5.2µM*	?	?	10%	4.1µM*
Cc1cccc(OCCCC(=O)NNC(=O)c2ccncc2)c1	-80%	i	5%	7%	-17%	i
Cn1c(=O)c2c(ncn2CC(O)CNc2ccc(Br)cc2)n(C)c1=O (centres undefined)	-9%	i	2%	-9%	1%	i
O=C(CSc1ccc(-c2cccc([N+](=O)[O-])c2)nn1)NCc1ccccc1	1%	i	-10%	-2%	-11%	?
CCOC(=O)c1sc(NC(=O)c2ccc(OC(C)=O)cc2)nc1C	15%	?	29µM*	-26%	0%	10µM*
Cc1ccnc(N2CCCC(C(=O)Nc3ccc(C)c(C)c3)C2)n1 (centres undefined)	-7%	i	9%	-1%	16µM*	i
SMILES	SW480 rereplic	KB-3-1 cytotox	HT1080 IDH1KD tx	HT1080NT lethal	MCF10A rereplic	KB-V1 MDR tox
O=C(Cc1ccccc1[N+](=O)[O-])NNC(=O)c1cccs1	2%	i	4%	4%	2%	i
COc1ccc(C(CNC(=O)c2cccc(S(=O)(=O)N3CCCc4ccccc43)c2)N(C)C)cc1 (centres undefined)	?	?	?	-4%	17%	2.3µM*
CC(=O)c1ccc(NC(=O)CSc2ccc(-c3ccco3)nn2)cc1	-10%	i	3%	-1%	-6%	?
Cc1ccc(OCC(=O)N/N=C/C=C/c2ccco2)c(Br)c1	16µM*	i	?	-4%	?	i
O=C(Nc1ccc2oc(=O)ccc2c1)c1ccc(-c2cccc(Cl)c2)o1	?	i	16%	12%	2%	?
O=C(Cn1c(COc2ccc(Cl)cc2)nc2ccccc21)NCC(F)(F)F	-4%	i	7%	5%	1%	i
Cc1ccc(S(=O)(=O)N2CCN(C(=O)COC(=O)Cc3cccc(C(F)(F)F)c3)CC2)c(C)c1	-41%	i	0%	5%	1%	i
Cc1ccc(NC(=O)C2(C)CCN2C(=O)Cc2ccc(C(C)(C)C)cc2)cc1C (centres undefined)	.	i	?	18µM*	.	i
COc1ccc(/C=C/C(=O)OCC(=O)N2CCc3ccccc32)cc1	-3%	i	0%	1%[9.24 µM]	-4%	?
COc1ccc2[nH]c3c(c2c1)CCN1C(=O)C(CC(=O)NCCC2=CCCCC2)C[C@H](C(=O)N(C(C)C)C(C)C)[C@@]31C (some centres undefined)	?	?	-29%	-16%	-32%	?
Cc1nc(-c2ccccc2)sc1C(=O)NN	?	?	?	?	18µM*	i
COc1ccccc1-c1nc2ccccc2nc1-c1ccccc1	1%	i	-1%	-1%	?	i
COc1ccc(C2C3=C(COC3=O)Oc3cc4c(cc32)OCO4)cc1OC (centres undefined)	5.8µM*	0.92µM*!	?	5.8µM*	2.3µM*	?
O=C(COc1ccc(S(=O)(=O)NC2CCCCC2)cc1)NC1CCCC1	3%	i	4%	-1%	7%	?
CCOC(=O)C1CCCN(c2nc(C)nc3c2oc2ccccc23)C1 (centres undefined)	29%	i	?	?	57%	8.2µM*
Cc1cccc(-c2ncc(CN3CCN(CCC(C)C)C(CCO)C3)cn2)c1 (centres undefined)	23µM*	i	-7%	-11%	-2%	?
Cc1nnnn1/C(=C\c1ccccc1)C(=O)OCC(=O)NC(C)(C)C	?	i	?	-21%	?	i
